Pf growth 96h: Primary qHTS for delayed death inhibitors of the malarial parasite plastid, 96 hour incubation; 6.9% of 320,000 active; Potency, µM (highest dose often 28.7 µM), for the others: at the highest dose activity change, negative = inhibition, most hits filed as inhibitors; AID 504834, 2011; P. falciparum luciferase reporter growth, 96 h; note: potency is the fitted concentration of half-maximal effect; % is set by controls: 0 for no effect and ±100 for the full control effect
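Erythrocytes infected with luciferase-expressing P. falciparum were dispensed at 2% hematocrit and 0.05% parasitemia (final), then incubated with compounds 96 hours at 37 C in 5% CO2. Luminescence after detection reagent addition reported growth.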
AMA1-RON2 inh: qHTS for Inhibitors of AMA1-RON; Towards Development of Antimalarial Drug Lead: Primary Screen; AlphaScreen AMA1-biotinylated RON2 peptide binding; Potency, µM (highest dose often 58.2 µM), without a hit: top-dose activity change, negative = inhibition, most hits filed as inhibitors; 0.2% of 360,000 active; AID 720542, 2013;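 note: potency is the fitted concentration of half-maximal effect; 0% = vehicle wells and -100% = peptide control; nearly all actives have a fitted effect of over 45% in size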
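AMA1 (3D7) with his tag at 25 nM final met compounds first, then biotinylated RON2 peptide at 25 nM; detection used donor plus acceptor beads, 10 µg/mL apiece, read by AlphaScreen after 30 min at room temperature.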
SARS PLpro yeast: qHTS of Yeast-based Assay for SARS-CoV PLP | 0.19% of 330,000 active | S. cerevisiae expressing SARS-CoV PLpro, growth rescue | AID 485353, 2010 | Potency, µM (doses to about 32.9 µM), without a hit: top-dose activity, positive = growth rescue, actives largely listed as activators; calls by dose curve; note: potency is the fitted concentration of half-maximal effect; 0% is about no effect; nearly all actives have a fitted effect of over 55% in size
Shiga inhibitor: A qHTS for Small Molecule Inhibitors of Shiga Toxin; 9.2% of 290,000 active; AID 2315, 2010; Vero cells, Shiga toxin protein synthesis inhibition reporter; inhibition, % at 38.7 µM; in the data active = inhibition mostly above about 28%, no sharp cut-off; inactive = mostly below about 43%; note: 0% is about no effect
Cycloheximide cs: Cycloheximide Counterscreen for Small Molecule Inhibitors of Shiga Toxin. cell reporter, cycloheximide protein synthesis inhibition counterscreen. max response, %. 12% of 300,000 active; in the data active = max response mostly above about 13%, no sharp cut-off; inactive = mostly below about 14%; note: read at 38.3 µM for the half of the compounds with a filed dose; 0% is about no effect
Pf growth 48h: Primary qHTS for delayed death inhibitors of the malarial parasite plastid, 48 hour incubation | P. falciparum luciferase growth in erythrocytes, 48 h | Potency, µM (series often up to 28.7 µM), for inactives: at the highest dose activity change, negative = inhibition, usual class: inhibitors | 5.9% of 310,000 active | AID 504832, 2011; note: potency is the fitted concentration of half-maximal effect; % is set by controls: 0 for no effect and ±100 for the full control effect
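Luciferase-expressing P. falciparum in infected erythrocytes (2% hematocrit, 0.1% parasitemia final) in RPMI 1640/0.5% Albumax were exposed to compound for 48 hours at 37 C, 5% CO2; growth read as luminescence.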
The depositor's hits bear a star; ? = inconclusive; . = no result shown; [ ] = dose if it differs, or a comment. Rows were chosen to be rich in hits. Some 19% of all compounds tested hit in one or more screens of this group. Unless noted, calls come from the whole dose curve; as a rule, active = well fitted curve in the direction sought with a large enough effect; inconclusive = small, poorly fitted or top-dose-only effect, or another doubt; inactive = no such curve, though single readings can be large; an effect the other way counts as inactive or inconclusive.

SMILES	Pf growth 96h	AMA1-RON2 inh	SARS PLpro yeast	Shiga inhibitor	Cycloheximide cs	Pf growth 48h
COc1ccc2[nH]c3c(c2c1)CNCC3	.	-14%	.	.	.	.
O=C(c1cnn(-c2ccccc2)c1)c1cc(F)ccc1O	73%	2%	-1%	83*	43*	.
CCOc1ccccc1NC(=O)Cn1c(-c2ccc(Cl)cc2)noc1=O	4.1µM*	12%	5%	-8	-2	1.7µM*
COC(=O)c1ccc(NC(=O)c2ccc(NS(=O)(=O)c3cccc4cccnc34)cc2)cc1	23%	47%	-3%	2	-5	3%
CN=CC1=C(O)c2ccccc2C1=O	-20%	0%	-4%	76*	41*	30%
CCc1cc2c(=O)n3c(nc2s1)-c1[nH]c2ccc(OC)cc2c1CC3	2.9µM*	-8%	13%	21	15*	62%
COc1ccc(N=Cc2[nH]c3ccccc3c2O)cc1	160%	-11%	2%	42*	31*	17%
COc1ccc(CN(Cc2ccc(C(=O)O)cc2)C(=S)Nc2ccccc2F)cc1OC	29%	9%	-2%	-6	6	6%
COc1ccc2[nH]c3c(c2c1)CCn1c-3nc2sc(C(=O)Nc3ccccc3)c(C)c2c1=O	2%	.	2%	10	-2	27%
COc1cccc(N2CCc3c(C)nc4ccc(Cl)cc4c32)c1	12µM*	34%	-2%	-11	-4	13µM*
COc1ccc(S(=O)(=O)N2CCCCCC2)cc1NC(=O)Cc1ccccc1	-3%	-12%	0%	-6	-1	?
CC(C)CCOP(=O)(c1ccc(N(C)C)cc1)C(O)c1ccc(N(C)C)cc1 (stereo unspecified)	?	-1%	0%	-7	-4	?
Cc1ccc(S(=O)(=O)N2CCC(=O)N(CCOCc3ccc(Cl)cc3)CC2)cc1	-19%	-5%	-3%	-9	-1	-7%
Cc1cc(C)n(-c2n[nH]c(C)c2[N+](=O)[O-])n1	32%	-1%	0%	-1	-3	18%
COc1cccc(CNC(=O)CCC2CCCN(c3cc(C)nc(N4CCCC4)n3)C2)c1 (stereo unspecified)	12µM*	-12%	1%	-3	1	?
COc1ccc(C(C(=O)NC(C)(C)C)N(CCc2ccccc2)C(=O)CCC(=O)Nc2cc(C)on2)cc1 (stereo unspecified)	2%	-9%	1%	31*	22*	12µM*
CCN1Cc2c(/C=C/c3ccccc3)nc3ccc(OC)cc3c2N(c2cccc(Cl)c2)C1	3.3µM*	-19%	-3%	-4	0	2.1µM*
O=C(N/N=C/c1cc2c(c([N+](=O)[O-])c1)OCO2)c1ccncc1	2.3µM*	36%	1%	.	-2	75%
C=C1c2cccc(O)c2C(O)=C2C(=O)[C@@]3(O)C(O)=C(C(N)=O)C(=O)[C@@H](N(C)C)[C@@H]3[C@@H](O)[C@H]12	1.3µM*	.	.	.	.	3.2µM*
CCCCn1c(=S)[nH]c2c(oc3ccc(Cl)cc32)c1=O	?	.	7%	-3	0	11%
CCOC(=O)c1nn(-c2ccc(Br)cc2)cc1C(=O)c1cccc2ccccc12	48%	-9%	5%	-2	2	57%
COc1ccc(C(O)P(=O)(OCCC(C)C)c2ccc(N(C)C)cc2)cc1 (stereo unspecified)	-5%	-1%	0%	-4	-4	?
COc1ccccc1N1CCN(c2ccc3c(c2)S(=O)(=O)c2cccc(C(=O)NCC4CC4)c2C3=O)CC1	.	-6%	.	.	.	.
O=C(NCc1ccccn1)c1ccc(Br)s1	.	58%	-1%	32*	17*	3.7µM*
Cc1cccnc1Nc1nc(-c2ccccn2)cs1	.	-89%	-13%	126*	47*	?
SMILES	Pf growth 96h	AMA1-RON2 inh	SARS PLpro yeast	Shiga inhibitor	Cycloheximide cs	Pf growth 48h
COc1ccc(O)c(C(=O)c2cnn(-c3ccccc3)c2)c1	-23%	-7%	-15%	96*	29*	26%
Nc1nc(N)nc(-c2cc([N+](=O)[O-])ccc2O)n1	2.1µM*	68%	-7%	.	.	-17%
O=C(CSc1ccccc1)NC1=NCCS1	63%	5%	-1%	45	22*	124%
COc1ccc(NC(=O)CSc2nnc(NC(=O)C3CCC3)s2)c(OC)c1	?	-1%	1%	3	-11	1%
CCOc1ccc(C(=O)Nc2cccc3nsnc23)cc1[N+](=O)[O-]	-8%	-2%	0%	17	-3	-41%
CN(C)C1C(=O)C(C(N)=O)=C(O)C2(O)C(=O)C3=C(O)c4c(O)cccc4C(C)(O)C3C(O)C12 (stereo unspecified)	2.6µM*	?	-14%	10	13	?
O=C(NCc1ccccn1)c1ccc(Cl)s1	10%	31%	1%	26	24*	.
CC(=O)NS(=O)(=O)c1ccc(NC(=O)CSc2ccccc2)cc1	?	0%	-1%	24	0	31%
Cc1cccc(Cn2c(=O)n(-c3ccc(CC(=O)NCc4ccco4)cc3)c(=O)c3sccc32)c1	?	3%	-3%	8	2	.
Nc1nc(N)nc(-c2cc(O)ccc2O)n1	?	6%	0%	.	.	?
O=C(N/N=C/c1ccc(O)cc1)Nc1cccc2nsnc12	49%	4%	-2%	94*	40*	4%
Oc1ccccc1-c1cc(C(F)(F)C(F)F)nc(-c2ccccc2)n1	61%	-2%	4%	-3	0	3%
CCOc1ccc(S(=O)(=O)N2CCCCC2)cc1NC(=O)Cc1ccsc1	12µM*	3%[11.6 µM]	9%	.	.	10µM*
Cn1cc([N+](=O)[O-])c(C(=O)N/N=C/c2ccc3c(c2)OCO3)n1	?	-3%	2%	43*	20*	4%
CN(C)[C@@H]1C(=O)C(C(N)=O)=C(O)[C@]2(O)C(=O)C3=C(O)c4c(O)ccc(Cl)c4[C@H](O)[C@H]3C[C@@H]12	3.4µM*	.	.	.	.	6.7µM*
CC(C)(C)C1CCc2c(sc3ncn(N)c(=N)c23)C1 (stereo unspecified)	-29%	100%	-3%	40	13*	5%

From PubChem BioAssay
